Screens: PubChem BioAssay, several laboratories
Only some compounds are listed: those with a hit (about 4.1% of all), similar ones and a draw of the others.
PolyA inhibitor = yeast polyadenylation inhibition; activity score, % at 12 µM; S. cerevisiae SKY197-pL101 polyadenylation reporter, beta-gal luminescence; efflux-impaired pdr1/pdr3 knockout yeast; score 100 = 6 SD above DMSO; 300,000 compounds, 0.02% hits; AID 1875;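 active = lowest replicate activity score at least 50, where 100 means six control SD above control mean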;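 also: yeast exposed to compound for 9 h at 30 °C; higher score means more reporter readthrough which indicates perturbed polyadenylation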
hcDAF12 agonist = activates DAF-12 receptor from parasite H. contortus. HEK293 hcDAF-12 lit1-tk-luc reporter, luminescence; 0% DMSO, 100% Δ7-dafachronic acid. activation, % at 6.8 µM. 370,000 compounds, 1.4% hits. AID 652067;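 active = activation above the mean of all tested compounds plus 3 SD, cut at about 5.5% in these data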;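 also: 100% = response to 3 µM Δ7-dafachronic acid high control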
DAX1 inh-1 = blocks DAX1 repression of SF-1 activated StAR promoter. HEK293T StAR-luciferase reporter, SF-1/DAX-1 repression relief. inhibition, % at 6.8 µM. 370,000 compounds, 1.1% hits;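 active = inhibition above the mean over all tested compounds plus 3 SD, cut at about 3.6% in these data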;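 also: 0% = DAX-1 cells with DMSO and 100% = cells lacking DAX-1 with DMSO; higher inhibition means more luminescence from relief of DAX-1 repression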
ssDAF-12 act = activators of S. stercoralis DAF-12 nuclear receptor; HEK293 ssDAF-12/GRIP1 lit1-tk-luc reporter, luminescence; % of 3 µM dafachronic acid response; activation, % at 6.8 µM; 370,000 compounds, 1% hits;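 active = activation above the mean over all tested compounds plus 3 SD, cut at about 0.9% in these data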;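 also: 0% = DMSO-only wells and 100% = 3 µM delta7-dafachronic acid wells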
hgDAF12 agonist = activates the H. glycines DAF-12 receptor ligand-binding domain | HEK293 GAL4-hgDAF12 UAS-luciferase reporter, agonist luminescence; normalized to butyrate control | activation, % at 6.8 µM | 370,000 compounds, 1.8% hits;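 active = activation above a cutoff set at the mean of all screened compounds plus 3 SD, cut at about 10% in these data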;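 also: 0% = DMSO wells and 100% = sodium butyrate wells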
DAX1 inh-2 = inhibitors of human orphan nuclear receptor DAX1 (NR0B1); 340,000 compounds, 0.99% hits; AID 504766; inhibition, % at 6.75 µM; HEK293 Gal4-DAX1 luciferase reporter, luminescence;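 active = inhibition above the mean over all tested compounds plus 3 SD, cut at about 4.2% in these data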;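 also: 0% = DAX1-transfected cells with DMSO and 100% = empty-vector control cells with DMSO; inhibition shows as a rise in luminescence from relieved DAX1 repression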
Target sequence (P51843 207-470 limits assumed): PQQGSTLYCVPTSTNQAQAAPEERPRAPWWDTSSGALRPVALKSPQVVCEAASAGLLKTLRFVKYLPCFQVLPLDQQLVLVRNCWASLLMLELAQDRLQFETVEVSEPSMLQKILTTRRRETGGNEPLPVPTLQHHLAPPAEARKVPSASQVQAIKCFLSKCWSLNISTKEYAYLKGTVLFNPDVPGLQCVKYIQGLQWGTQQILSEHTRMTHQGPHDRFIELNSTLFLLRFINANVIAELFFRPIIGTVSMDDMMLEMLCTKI
* = called active by the depositor; ? = inconclusive; nt = no result given.

SMILES	PolyA inhibitor	hcDAF12 agonist	DAX1 inh-1	ssDAF-12 act	hgDAF12 agonist	DAX1 inh-2
CCOc1ccc2nc3cc(N=Nc4ccc(N)nc4N)ccc3c(N)c2c1	nt	nt	nt	nt	nt	2.7
Cc1ccccc1-c1nnc(SCC(=O)Nc2cccnc2Cl)o1	nt	4.7	8.3*	-0.4	7.3	-1.5
CN1CCC(N[C@@H](Cc2c[nH]c3ccccc23)C(=O)NCCCc2ccccc2)(C(=O)NCCc2c[nH]c3ccccc23)CC1	nt	6.3*	nt	-0.8	3.4	nt
O=C(/C=C(\Nc1cc(Cl)c(F)c(Cl)c1)c1ccccc1)c1ccccc1	nt	2.4	0.4	-0.8	0.9	nt
CCN(CC)c1ccc(/C=N/NC(=O)Nc2ccccc2)cc1	3.7	4.2	1.5	0.3	10.9*	1.9
CCN1CCCCC(NC(=O)c2ccc(Cl)cc2Cl)C1=O (stereo not drawn)	nt	1.0	-0.1	-0.6	1.2	nt
O=[N+]([O-])c1cc(Oc2cccnc2)cc([N+](=O)[O-])c1	-10.6	-3.0	-1.1	-1.7	-4.2	4.4*
O=C(Nc1ccc(-c2cn3c(n2)SCC3)cc1)c1ccc2ccccc2n1	-16.0	-4.2	-4.2	-3.0	-3.2	-2.1
O=C(Nc1ccc(F)cc1F)c1cc(-c2ccc(Cl)cc2)nc2ccccc12	nt	-0.8	-0.4	-1.0	0.8	nt
CN(C)c1ccc(NC(=O)CCCc2ccccc2)cc1	?	4.8	3.0	-0.3	11.7*	1.5
CCOC(=O)c1ccc(-c2ccc3c(c2)CCC3)nc1C	-4.2	5.6*	2.1	-0.5	10.4	1.9
CN(C)N1C(N)=C(C#N)C(c2ccccc2)C2=C1CC(C)(C)CC2=O (stereo not drawn)	-2.0	1.5	-0.2	-1.2	0.0	1.1
COc1ccccc1/C=C/C=N/NC(=O)c1ccccn1	-15.3	1.1	4.1*	0.2	12.9*	3.8
CN(C)c1ccc(P(=O)(OCc2ccccc2)C(O)c2ccccc2)cc1 (stereo not drawn)	11.6	-0.4	-0.2	-2.0	-3.1	4.3*
CC(C)(C)CCN1CCC(CN2CCNC2=S)CC1	nt	0.9	-0.5	-0.2	-1.7	0.6
COc1cc(CNCCc2ccccc2)cc(Br)c1OCC(=O)Nc1ccccc1C	10.7	-1.8	0.6	0.0	1.1	4.3*
CC1=NN(c2ccccc2)C(=O)C1=Cc1ccccc1	nt	-1.0	0.4	-1.1	0.9	0.7
COc1cc([N+](=O)[O-])ccc1NC(=O)COC(=O)c1n[nH]c2ccccc12	-7.5	6.3*	-0.3	-1.0	-0.7	-2.3
COc1ccc(Nc2n[nH]c(N)c2C(N)=O)cc1	-18.0	0.0	0.9	-2.1	-1.6	14.2*
COc1ccc(NC(=S)Nc2ccc3nccnc3c2)cc1	-25.4	2.7	1.2	-0.5	10.6*	-0.2
Cc1ccc(CCNC(=O)c2cccc(N3CCCC3=O)c2)cc1	4.1	nt	nt	nt	nt	0.2
CC(C)C[C@H]1CN=C(Nc2ccccc2)N1CC1CCC(C(C)(C)C)CC1 (stereo partly drawn)	nt	nt	nt	nt	nt	4.5*
CCOC(=O)c1c(C)[nH]c(C(=O)OCc2ccc(C)cc2)c1C	-4.9	0.7	4.2*	0.3	4.1	0.4
COc1ccc(C#Cc2c(-c3ccsc3)oc3ccc(-c4cc(OC)c(OC)c(OC)c4)cc23)cc1	15.4	5.6*	-0.6	-0.7	4.2	0.4
CCCc1cc(C(=O)Nc2cc(Cl)ccc2O)no1	-8.0	5.6*	0.9	0.4	11.0*	3.1
SMILES	PolyA inhibitor	hcDAF12 agonist	DAX1 inh-1	ssDAF-12 act	hgDAF12 agonist	DAX1 inh-2
O=C(O)Cn1c(=S)sc2ccccc21	4.8	2.4	1.4	1.0*	2.0	0.7
Cc1cc(C)nc(N/N=C/c2ccc(Cl)cc2)n1	-19.1	0.2	0.0	-1.0	2.1	5.0*
C(=N\Nc1nnnn1-c1ccccc1)/c1ccncc1	35.7	-2.0	-0.2	-1.0	-1.3	1.0
COc1ccccc1NS(=O)(=O)c1cccc(NC(=O)CCNC(=O)c2ccccc2OC)c1	nt	-0.9	-1.1	-2.2	-2.5	-0.9
Cc1cccc(C(=O)Nc2ccccc2C(=O)Nc2ccc(C(=O)O)cc2)c1	0.4	0.3	0.1	-1.4	-0.3	6.6*
C[C@@H]1CN([C@@H](C)CO)C(=O)c2cc(Br)cnc2O[C@H]1CN(C)C(=O)c1cccc(F)c1	nt	-1.2	0.3	-1.3	-0.3	0.9
O=C(Cn1cnc2ccccc2c1=O)c1ccc(Br)cc1	31.2	0.8	1.8	-0.8	12.1*	0.1
COc1ccc(C(C)NC(=O)c2ccncc2)cc1 (stereo not drawn)	-17.2	-0.7	0.2	-1.5	-0.4	-0.6
COc1ccc(CCOC(=O)c2ccc(NC(=O)CC#N)cc2)cc1	-6.9	-2.0	0.4	-1.2	-1.6	0.5
CC(=O)N1N=C(c2ccccc2)CC1c1cccs1 (stereo not drawn)	-13.8	-2.6	-0.3	-0.9	0.4	0.8
O=C(O)c1cc(=O)c2cc(Cl)ccc2o1	3.9	-0.4	-0.8	-0.8	0.1	-0.4
CCCCc1ccc(-c2nc(-c3ccncc3)no2)cc1	17.0	0.2	2.4	0.0	7.4	0.9
COc1cc(=O)oc(C=O)c1C	nt	-3.0	-0.3	-0.3	2.7	nt
CC1CCN(C(=O)c2ncn3c2C(=O)NC[C@@H]3C)CC1	nt	-1.5	-0.8	-1.1	0.8	nt
O=c1cc(-c2cccs2)oc2ccc(Cl)cc12	-12.3	4.9	0.9	-0.5	10.3	5.3*
Cc1sc2nc3ccc(NCc4ccco4)nn3c(=O)c2c1C	-5.9	0.5	0.5	-1.3	-0.7	0.2
COc1ccccc1NC(=O)c1ccc2[nH]c(C)c(C)c2c1	-34.5	3.3	1.0	-0.4	10.5*	2.5
Cc1ccc(SCC(=O)OCC(=O)N(CCC#N)c2ccccc2)cc1	nt	-0.6	-0.3	-1.2	-1.7	2.0
CC1(C)Oc2ccc(C(=O)NCCCN3CCCC3)cc2NC1=O	nt	1.8	0.9	-1.3	-1.5	nt
COC(=O)COc1ccsc1C(=O)OC	-4.4	-0.9	-0.2	-1.3	-2.0	4.2*
CCOC(=O)c1c(C)[nH]c(C(=O)NCc2ccccn2)c1C	-6.0	-0.4	4.1*	-0.5	5.3	1.1
COc1ccccc1NC(=O)CCC(=O)N/N=C(/C)c1ccc(C)cc1	-2.0	0.7	-0.1	-0.8	-1.1	8.4*
CCOc1ccccc1N(CC(=O)NCc1ccco1)C(=O)CCC(=O)Nc1nccs1	-14.6	-0.3	-0.4	-1.3	-0.3	-0.7
CSc1ccc(-c2ccc3c(c2)c(Sc2ccccc2)c(-c2ccccc2)n3C)cc1	nt	-1.9	0.8	-0.9	-2.1	nt
CC(C)(C)SCCNC(=O)/C=C/c1ccc(F)cc1	21.2	1.8	1.1	1.4*	8.3	2.0
O=C(NCC(=O)N(CCN1CCOCC1)C(C(=O)NC1CCCC1)c1cccs1)c1ccco1 (stereo not drawn)	3.6	1.5	0.7	-1.1	2.6	4.7*
